Compound activity: PubChem BioAssay, National Center for Advancing Translational Sciences (NCATS)
The full list was thinned out, with hits kept by preference.
NS1 function inh = influenza NS1 inhibition | Potency, µM (top dose mostly 46.1 µM) | hit rate 0.4% among 270,000; calls by dose curve; further: actives are rising curves; nearly all actives have a fitted effect of over 50% in size
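A cell-based growth assay was used: compounds that relieve NS1-induced slow growth of budding yeast raise OD600. Assay medium was yeast nitrogen base with ammonium sulphate and -URA supplement, pH 6.0, with 2% galactose.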
Cruzain noTriton = inhibitors of Trypanosoma cruzi cruzain without detergent | purified cruzain, Z-FR-AMC fluorescence, no detergent | P25779 | hit rate 2.3% among 200,000 | Potency, µM, usual class: inhibitors | AID 1476; further: nearly all actives have a fitted effect of over 40% in size
Target sequence (P25779 123-467 limits assumed): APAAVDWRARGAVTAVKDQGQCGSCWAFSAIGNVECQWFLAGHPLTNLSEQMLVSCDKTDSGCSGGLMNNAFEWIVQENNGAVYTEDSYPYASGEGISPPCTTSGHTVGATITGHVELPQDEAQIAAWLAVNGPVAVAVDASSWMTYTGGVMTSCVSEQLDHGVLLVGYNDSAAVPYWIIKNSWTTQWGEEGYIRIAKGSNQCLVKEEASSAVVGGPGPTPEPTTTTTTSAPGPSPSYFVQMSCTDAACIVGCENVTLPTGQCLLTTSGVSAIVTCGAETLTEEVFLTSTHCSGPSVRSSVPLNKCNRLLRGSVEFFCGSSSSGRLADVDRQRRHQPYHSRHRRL
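Purified cruzain at 1.5 nM, pre-incubated 15 min with compound at room temperature in 100 mM sodium acetate pH 5.5, 5 mM DTT, 0.00005% Triton X-100. Reaction started with 2 uM Z-FR-AMC; AMC fluorescence increase over 60 s gives rate.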
Cruzain Triton = blocks cruzain activity in presence of Triton detergent; hit rate 0.43% among 200,000; P25779; Potency, µM, usual class: inhibitors; AID 1478; purified cruzain, Z-FR-AMC fluorescence, 0.01% Triton; further: nearly all actives have a fitted effect of over 40% in size
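Cruzain (1.5 nM) preincubated 15 min at RT with compound in 100 mM sodium acetate pH 5.5, 5 mM DTT, 0.01% Triton X-100. Reaction started with 2 uM Z-FR-AMC; AMC fluorescence (ex 360/em 450 nm) change over 60 s gave rate.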
A number is an active result; – = inactive; ? = inconclusive; · = no result shown. Unless noted, the call rests on the fitted dose curve; in most records, active means well fitted curve in the direction sought with a large enough effect; inconclusive means small, poorly fitted or top-dose-only effect, or another doubt; inactive means no such curve, though single readings can be large; an effect the other way counts as inactive or inconclusive.

SMILES	NS1 function inh	Cruzain noTriton	Cruzain Triton
Cc1cccc(-c2nnn3c2nc(NCCc2ccc(S(N)(=O)=O)cc2)c2cc(Cl)ccc23)c1	·	–	–
Cc1cccc2cc(COC(=O)C3CCCCC3)c(=O)[nH]c12	–	–	–
O=C(O[C@@H]1Cc2c(O)cc(O)cc2OC1c1ccc(O)c(O)c1)c1cc(O)c(O)c(O)c1 (stereo not given in full)	·	–	–
Cc1ccc(N2C(=O)CS(=O)(=O)C23C(=O)N(Cc2cccc(F)c2)c2ccccc23)cc1Cl (stereo not given)	·	2µM	–
CCCCSc1nnc2n(-c3ccc(OC)cc3)c(=O)c3c4c(sc3n12)COC(C(C)C)C4 (stereo not given)	·	–	–
COc1cccc2cc(C(=O)N3CCc4ccccc43)c(=O)oc12	–	–	–
COc1ccc(N2CCN(C(=O)CSc3nc(-c4ccc(C(C)C)cc4)no3)CC2)cc1	·	–	–
CCc1ccccc1N1C(=O)N(CC(=O)c2ccc(Cl)cc2)c2ccccc2S1(=O)=O	·	?	–
NC(N)=N/N=C(/c1ccccc1)c1ccc(O)cc1O	–	–	–
Cc1ccc(OCCCCn2c(CCNC(=O)C(C)(C)C)nc3ccccc32)cc1	·	?	–
Cc1nc(NC(=O)c2ccccc2)sc1-c1csc(NCc2ccccc2)n1	?	?	–
O=C(N/N=C\c1cc([N+](=O)[O-])ccc1N1CCCC1)c1ccccn1	–	·	·
Cn1c(-c2nc(-c3ccccc3)cs2)nc2ccccc21	·	–	–
O=C(O)/C=C(/C(=O)O)[C@]12CCN3CC4=CCO[C@@H]5CC(=O)N[C@@H]1C5[C@H]4C[C@H]32 (stereo not given in full)	–	–	–
COc1ccc(NC(=O)c2oc3ccccc3c2NC(=O)Cc2coc3ccc(C)cc23)cc1	·	25µM	–
O=C(CN1C(=O)CCc2cc(Br)ccc21)Nc1ccc(OC(F)(F)F)cc1	·	–	–
Cc1cc(-c2csc(N)n2)c(C)n1CCc1ccccc1	?	4µM	–
CCOC(=O)c1ccc(NC(=O)c2cc3sccc3n2Cc2ccc(Cl)cc2)cc1	·	10µM	–
COc1ccccc1Nc1nc(-c2sc(NC(=O)c3ccccc3)nc2C)cs1	–	?	–
NC(=O)c1c(NC(NC(=O)c2ccco2)C(=O)c2ccc(Cl)cc2)sc2c1CCCC2 (stereo not given)	–	–	–
CN(C)c1nc(N(C)C)nc(N(C)C)n1	?	–	–
O=C(Nc1ccc(F)cc1)NC1CCCCC1	–	–	–
COc1cc(OC)c(NC(=O)c2c(N3CCCC3=O)c3cc(C)ccc3n2C)cc1Cl	·	–	–
Cc1ccccc1NC(=S)/C(=C(\[O-])c1ccc(C)c([N+](=O)[O-])c1)[n+]1ccccc1	–	–	–
COc1ccccc1-c1nccc(NCc2cccs2)n1	·	?	–
SMILES	NS1 function inh	Cruzain noTriton	Cruzain Triton
CCCc1ccc(OC(C)c2nc(-c3ccc(-n4cccc4)cc3)no2)cc1 (stereo not given)	·	–	–
Cc1ccc2c(Cl)cc(Cl)c(OCC(=O)Nc3cccc(S(=O)(=O)N(C)C)c3)c2n1	–	13µM	–
Cc1ccc(OCC(=O)Nc2ccc(O)c(-c3nc4ccccc4o3)c2)cc1	–	3.98µM	–
COc1ccc(Cl)cc1NC(=O)NCCn1c(=O)oc2ccc(C)cc21	·	?	–
CCCNC(=O)c1cc(-c2ccc(O)cc2)on1	–	·	·
CCCCOc1ccc(C2c3c(oc4ccc(C)cc4c3=O)C(=O)N2CCCN(C)C)cc1OCC (stereo not given)	·	–	–
Cc1ccc(-c2cc(C(=O)NCCc3ccccc3)c3ccccc3n2)cc1C	·	–	–
COc1cc(CCNC(C)=O)c(C(=O)/C=C/c2cccc(OC)c2OC)cc1OC	·	–	–
C=C(C(=O)O)[C@@H]1CC[C@@]2(C)CCC[C@](C)(O)[C@@H]2C1	·	–	–
COc1ccc(N2CCC(CNC(=S)Nc3cccc(OC)c3)C2)cc1 (stereo not given)	–	32µM	–
COc1ccc(-c2[nH]c(-c3ccc(F)cc3)nc2SCC(=O)Nc2ccc(OC)c(OC)c2)cc1	·	–	–
Cc1c(C2=CCN(S(=O)(=O)c3ccc(CC(C)C)cc3)CC2)c2ccccc2n1CC(=O)N1CCCC1	·	–	–
COc1ccccc1C(=O)NCCc1nc2ccccc2[nH]1	?	5.01µM	15.8µM
Cn1cc(/C=C2\SC(=S)N(NC(=O)c3ccccc3Cl)C2=O)c2ccccc21	–	10µM	–
Cc1ccc(-c2cc(C(=O)Nc3cnn(C45CC6CC(CC(C6)C4)C5)c3)no2)cc1	–	13µM	–
CC1=C(C(=O)N2CCN(c3ccc(Cl)cc3)CC2)C2(CCC(C)CC2)OC1=O (stereo not given)	·	–	–
c1ccc(-c2csc(Nc3ccc4c(c3)OCCO4)n2)cc1	–	?	–
N#C/C(=C/c1cn(CC(=O)O)c2ccccc12)C(=O)Nc1ccccc1	–	·	·
CCOC(=O)c1c(-c2ccc(OC)c(OC)c2)csc1NC(=O)c1ccc(C)cc1	·	–	–
CCOC(=O)c1ccccc1NC(=O)Cn1c(=O)n(-c2cccc(C)c2)c(=O)c2c1c1cc(C)ccc1n2C	·	–	–
O=C(CSc1ccc2nc(-c3ccccc3)cn2n1)Nc1ccccc1	·	?	–
Cc1nc(SCC(=O)Nc2ccccc2C(F)(F)F)c(C#N)c(C)c1CC(=O)c1ccc(Br)cc1	–	–	–
CCOc1ccccc1NC(=O)COC(=O)C(CC(C)C)N1C(=O)C2CC=CCC2C1=O (stereo not given)	–	–	–
O=C(CCc1ccc(S(=O)(=O)N2CCCCC2)cc1)c1nnc(-c2ccccc2)o1	–	25µM	–
Cc1noc(C)c1-c1nc(Nc2ccc(F)cc2)c2ccccc2n1	·	?	–
SMILES	NS1 function inh	Cruzain noTriton	Cruzain Triton
Cc1cccn2c(=O)c3cc(C(=O)NC(C)C)c(=N)n(Cc4ccncc4)c3nc12	–	?	31.6µM
Cc1ccc(-c2nc3ccccc3[nH]2)cc1NC(=O)c1ccc2c(c1)OCO2	–	?	–
Cc1ccc2nc(/N=C(\N)NC(=O)N3c4ccccc4Sc4ccccc43)nc(C)c2c1	–	?	–
COC(=O)c1sccc1NC(=O)c1cc(-c2ccc(C)cc2)nc2ccccc12	–	?	–
COc1ccc(-n2c(=O)cnc3cnc(OC)nc32)cc1	·	–	–
CCCCOc1ccccc1NC(=O)CC1Nc2ccccc2NC1=O (stereo not given)	–	25µM	–
CC(C)c1ccc(C2Sc3ccccc3NC3=C2C(=O)c2ccccc23)cc1 (stereo not given)	·	10µM	–
CC1=C(/C=C/C(C)=C/C=C/C(C)=C/C=O)C(C)(C)CCC1	·	–	–
COC(=O)c1c(-c2ccccc2)csc1NC(=O)c1c(-c2ccccc2)noc1C	–	20µM	–
CCOc1cccc2cc(C(=O)N3CCc4ccccc43)c(=O)oc12	–	16µM	–
COc1ccc(/C=N/Nc2nc(NCc3ccco3)nc(Nc3ccc(OC)cc3)n2)cc1	?	?	–
COc1ccccc1Nc1nc(-c2sc(NC(=O)c3ccc([N+](=O)[O-])cc3)nc2C)cs1	–	4µM	–
N#Cc1cccc(-c2nccc(-n3ccnc3)n2)c1	·	–	–
CC(=O)Nc1c(C)nn(-c2ccccc2)c1N1CCC(C(=O)NCc2cccc(Cl)c2)CC1	·	?	–
